# HTT ATP protect: Huntington cell model cytoprotection by ATP luminescence; Potency, µM (top dose mostly 56.4 µM), for inactives: cytoprotection (ATP increase), most hits filed as activators; PC12 HTT-Q103 induced, cytoprotection, ATP luminescence, 40 h; AID 1471; 230,000 tested, 0.14% active; further: potency means the concentration at half of the fitted maximal effect; % of control where 0% means no effect; nearly all actives have a fitted effect of over 45% in size
#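 Stable PC12 Q103-GFP cells in serum-supplemented, phenol red-free DMEM; induction by tebufenozide at 100 nM final; compound dose series; cell viability quantified luminescently from ATP.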
# IMPase cell inh: IMPase inhibition in cells | P97697 | CHO-M1 cells, IP1 accumulation, HTRF TR-FRET ratio | inhibition (IP1 accumulation), % at 46.1 µM | 120,000 tested, under 10 active; active means well fitted curve in the direction sought with a large enough effect in the signal ratio, not every such curve was filed as active; inconclusive means small, poorly fitted or top-dose-only effect, or a change in a side signal; inactive means no such curve, though single readings can be large or run the other way; the % refers to the signal ratio;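 further: cells stimulated with carbachol in lithium chloride buffer; plate controls were DMSO basal wells for no effect and reference inhibitor wells for full effect; higher means more IMPase inhibition seen as more IP1 and lower FRET ratio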
# Target sequence (P97697 whole entry, looked up): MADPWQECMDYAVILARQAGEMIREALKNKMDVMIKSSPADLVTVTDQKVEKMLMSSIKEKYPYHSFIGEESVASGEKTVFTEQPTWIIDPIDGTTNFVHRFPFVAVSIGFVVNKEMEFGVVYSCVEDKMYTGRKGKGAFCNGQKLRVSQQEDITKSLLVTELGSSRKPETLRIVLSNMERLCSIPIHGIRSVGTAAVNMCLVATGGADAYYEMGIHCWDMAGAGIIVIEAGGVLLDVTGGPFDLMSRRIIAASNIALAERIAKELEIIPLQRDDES
#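 CHO-M1, 2000 cells/well, cultured 16–30 h; cpd up to 46 uM; carbachol (50 uM solution, stimulation buffer w/ 50 mM LiCl, pH 7.4), 30 min 37C; IP-One TR-FRET, 10 min RT; Ex 320/Em 665, 620; Hill-fit AC50.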
# HttQ103 aggreg: reduces HttQ103-GFP aggregates in PC12 cells. PC12 HttQ103-GFP aggregates, Acumen cytometry, 40 h. Potency, µM (highest dose often 46.1 µM), inactives show at the highest dose activity change, negative = inhibition, usual class: inhibitors. 220,000 tested, 1.1% active; further: potency means the concentration at half of the fitted maximal effect; on the % scale 0 is the no-effect control and ±100 the full control effect; nearly all actives have a fitted effect of over 60% in size
#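 Aggregates are detected as GFP objects 1–25 µm with signal 6 STDEV over background in lysates of induced PC12 cells. These carry Huntingtin exon 1 with 103 glutamines fused to GFP under an ecdysone promoter; compounds titrated.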
# HPGD inh: inhibitors of human 15-hydroxyprostaglandin dehydrogenase (HPGD); P15428; purified HPGD, NADH fluorescence kinetic, PGE2 substrate; Potency, µM, for inactives: at the top dose activity change, negative = inhibition, hits mostly inhibitors; 150,000 tested, 4.3% active; AID 894; active means well fitted inhibition curve with a large enough effect, not every such curve was filed as active; inconclusive means small, poorly fitted or top-dose-only effect, or another doubt; inactive means no such curve, though single readings can be large or run the other way; further: potency means the concentration at half of the fitted maximal effect; on the % scale 0 is the no-effect control and ±100 the full control effect
# Target sequence (P15428 whole entry, looked up): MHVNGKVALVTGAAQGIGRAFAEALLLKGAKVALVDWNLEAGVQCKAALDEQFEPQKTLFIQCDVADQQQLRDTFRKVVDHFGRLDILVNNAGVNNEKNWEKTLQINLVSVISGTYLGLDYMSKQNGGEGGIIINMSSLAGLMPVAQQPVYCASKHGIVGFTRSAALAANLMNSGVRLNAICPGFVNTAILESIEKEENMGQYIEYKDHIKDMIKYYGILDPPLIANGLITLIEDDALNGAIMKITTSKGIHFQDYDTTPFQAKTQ
#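 NADH formation kinetics: reaction with 30 uM PGE2 and 1 mM NAD+ (final), 20 nM enzyme, Tris-HCl pH 8 with Tween 20, after 15 min compound preincubation at room temperature. Fluorescence change, last versus first of five reads.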
# IMPase Li cell: cell-permeable IMPase inhibitors with lithium potentiation; CHO-M1 cells, IP1 TR-FRET (IP-One), carbachol + lithium; Potency, µM (titrated, usually from 59.4 µM), inactives show at the top dose activity, negative = IMPase inhibition, actives largely listed as inhibitors; 210,000 tested, 0.35% active; AID 1457;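 further: IP1 builds up when IMPase is blocked and the TR-FRET signal falls; potency means the concentration at half of the fitted maximal effect; plate controls were basal vehicle for no effect and high inhibitor control for full effect; nearly all actives have a fitted effect of over 50% in size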
#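 CHO cells stably expressing M1 receptor (2000/well) were cultured 16–30 h, then exposed to compounds with a small lithium addition for 30 min at 37C. IP1 was measured by TR-FRET competition; AC50 from Hill fits.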
# ALDH1A1 block: inhibitors of human aldehyde dehydrogenase 1A1 | Purified ALDH1A1, NADH fluorescence, propionaldehyde substrate | Potency, µM (doses to about 75.3 µM), without a hit: top-dose activity, negative = inhibition, actives largely listed as inhibitors | 220,000 tested, 7.3% active; active means well fitted inhibition curve with a large enough effect, not every such curve was filed as active; inconclusive means small, poorly fitted or top-dose-only effect, or another doubt; inactive means no such curve, though single readings can be large or run the other way;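 further: potency means the concentration at half of the fitted maximal effect; plate controls were no enzyme wells and a reference inhibitor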
# * = called active by the depositor; ? = inconclusive; / = no result given; [ ] = dose if it differs, or a comment. Hits are enriched below; roughly 9.4% of the tested compounds scored in any of these assays. Unless noted, the call rests on the fitted dose curve; in most records, active means well fitted curve in the direction sought with a large enough effect; inconclusive means small, poorly fitted or top-dose-only effect, or another doubt; inactive means no such curve, though single readings can be large; an effect the other way counts as inactive or inconclusive.
SMILES,HTT ATP protect,IMPase cell inh,HttQ103 aggreg,HPGD inh,IMPase Li cell,ALDH1A1 block
Cc1ccc(OCCOc2ccc(Br)cc2)c([N+](=O)[O-])n1,12%[10 µM],/,-30%,10µM*,8%,?
CCc1c(C)nc2ccc(Br)cc2c1SCCC#N,31%[10 µM],/,7.9µM*,-3%,-21%,8%
Cc1ccc(/C=N/Nc2nnc(Cc3ccccc3)c(=O)[nH]2)o1,/,/,-4%,/,4%,17%
CCCc1nc2oc(C(=O)OCC)c(N)c2c2c1COC(C)(C)C2,-22%,-17,-8%,?,-18%[38.3 µM],?
CN(C)c1ccc(C(=N)c2ccc(N(C)C)cc2)cc1,-31%,/,/,-3%,-11%,-11%
Cc1ccc(/C=N/NC(=O)CSc2nnc(-c3ccc(Cl)cc3)n2-c2ccccc2)o1,-12%[10 µM],/,5%,?,15%,10µM*
O=S(=O)(NNc1ccc(Cl)nn1)c1ccc(F)cc1,6%[10 µM],/,?,3.5µM*,-4%,28µM*
N#Cc1cc2c(OCC(O)CN3CCN(C(c4ccccc4)c4ccccc4)CC3)cccc2[nH]1 (stereo not drawn),-138%,/,/,/,37%,0%
c1ccc(-c2nnc(CN3CCN(c4ccccn4)CC3)o2)cc1,/,-3,/,/,/,/
Cc1nnc(SCC(=O)N2CCc3ccccc32)s1,-5%,7[1.84 µM],24%,-10%,56%[38.3 µM],28µM*
Cc1ccc(-c2nnc(Nc3cccc(Br)c3)c3ccccc23)cc1S(=O)(=O)N1CCCCC1,/,-12,/,/,/,/
Cc1ccc(Nc2c(-c3ccccn3)nc3cccc(C)n23)cc1,-131%,/,7.9µM*,/,17%,-4%
Cc1ccccc1C(=O)NC1(C(F)(F)F)C(=O)Nc2c1c(=O)[nH]c(=O)n2-c1ccc(F)cc1 (stereo not drawn),/,9,/,/,/,/
CCOc1cc(-c2nc(-c3ccc(Br)cc3)no2)cc(OCC)c1OCC,/,-1,/,/,/,/
C=CCOc1ccc(Br)cc1/C=N/O,17%,3,-6%[9.22 µM],4.5µM*,-13%[38.3 µM],?
C=CCn1c(NC(=O)c2ccccc2)c(C#N)c2nc3ccccc3nc21,-25%[10 µM],/,/,/,/,/
CCC(=O)N(Cc1cc2ccc(C)cc2n2nnnc12)C1CCCCC1,10%[1.9 µM],-9,-6%,-3%,19%,5µM*
CC1CCOC(c2coc3ccccc3c2=O)O1 (stereo not drawn),-12%[10 µM],/,8%,-15%,-1%,20µM*
S=c1nc(-c2ccccc2)c(-c2ccccc2)n[nH]1,-11%[10 µM],/,-2%[9.22 µM],/,/,0.32µM*
Cc1nc(CS(=O)(=O)c2ccc(Cl)cc2)sc1C(=O)O,2%[10 µM],/,0%[9.22 µM],/,/,17%
Nc1ccc2c(c1)C(=O)C(=O)c1ccccc1-2,-99%[10 µM],?,0.79µM*,2.2µM*,134%[38.3 µM],2.2µM*
Nc1nc(-c2ccc3ccccc3c2)cc(-c2cc(-c3ccc4ccccc4c3)nc(N)n2)n1,-7%[10 µM],/,/,-3%,5%,7%[13.5 µM]
COc1cc(OC)cc(C(=O)N2CCN(C(=O)COc3ccccc3)CC2)c1,/,7,/,/,/,/
COc1ccc(-c2cc(C(F)(F)F)n3nc(C(=O)Nc4sc5c(c4C(=O)OC(C)C)CCC(C)C5)cc3n2)cc1 (stereo not drawn),/,-9,/,/,/,/
CCCCc1ccc(NC(=O)CSc2nc3ccccc3nc2N2CCOCC2)cc1,/,6,/,/,/,/
SMILES,HTT ATP protect,IMPase cell inh,HttQ103 aggreg,HPGD inh,IMPase Li cell,ALDH1A1 block
COc1ccc(-c2c(C)n([O-])c3c([n+]2=O)CCCCC3)cc1OC,-6%,/,-11%[9.22 µM],/,6%,7%
CS(=O)(=O)c1nc(-c2cccs2)cc(C(F)(F)F)n1,-99%,0,7.1µM*,?,10%[38.3 µM],?
O=C1CSc2ccc(C(=O)NCCC3=CCCCC3)cc2N1,4%,4,1%,-6%,-23%[38.3 µM],7%
COC(=O)COc1ccc(S(=O)(=O)NCCC2=CCCCC2)cc1,-12%[10 µM],-7[1.84 µM],-9%,-1%,17%[38.3 µM],22µM*
CN(Cc1ccccc1)c1ncnc2ccc(Br)cc12,-48%,-28,0.35µM*,-20%,-4%[38.3 µM],-2%
N#CCCn1c(=O)c(-c2ccc(F)cc2)nc2cnc(Oc3cccc(Cl)c3)nc21,3.2µM*,/,/,-18%,8.9µM*,?
CC(=O)NNC(=O)c1sc(=S)n2c1[nH]c(=O)c1sccc12,33%[10 µM],/,5%,/,6%,3.5µM*
O=C(C1CC(c2ccc(F)cc2)=NO1)N1CCCc2ccccc21 (stereo not drawn),2%,7,3%,-8%,27%[38.3 µM],3%
C=CCn1c(-c2cccc(S(=O)(=O)N(CC)CC)c2)n[nH]c1=S,-38%,/,-24%,/,-18%,2.2µM*
Cc1cc([N+](=O)[O-])nn1CCCC(=O)Nc1sc2c(c1C(N)=O)CCCC2,3%[10 µM],-4,-2%,4.5µM*,-4%,7%
NC(=O)SCC(=O)Nc1ccc2ncccc2c1,9%[10 µM],/,/,-11%,-3%,?
CCOc1ccc(N=C2NC(=O)S/C2=C\c2ccc(N(C)C)cc2)cc1,-88%,4,22µM*,-11%,1%[38.3 µM],-1%
O=C(O)c1ccc(NC(=S)NC2CCCCC2)cc1,23%[10 µM],/,7%,-12%,-10%,-8%
Cc1c(C(=O)O)sc2ncnc(N3CCCCC3C)c12 (stereo not drawn),-11%,?,-25%,18µM*,5.6µM*,2%
COc1cccc([C@@H]2Oc3ccc(OC)cc3C[C@H]2OC(=O)NS(=O)(=O)c2ccc(F)cc2)c1,-23%,/,/,-8%,4%,5%
O=C(NNC(=S)Nc1ccccc1)c1ccc(O)cc1,19%[10 µM],/,-14%[9.22 µM],/,/,/
C=CCn1c(O)c(N=NC(=O)CNC(=O)/C=C/c2ccco2)c2ccccc21,3%[10 µM],5,30%,-17%,18%[38.3 µM],10µM*
NNC(=O)CC12CC3CC(C1)CC(n1ncnn1)(C3)C2,16%[10 µM],/,3%,2%,7%,2.8µM*
COc1cc(C(N)=O)cc(Cl)c1OC,12%[10 µM],/,-11%[9.22 µM],/,-2%,1%
Cc1ccc(-c2nn(CCC#N)cc2C=C(C#N)C#N)cc1,-7%[10 µM],9,26%,-21%,7%,20µM*
Cc1ccccc1NC(=O)C1c2cccc[n+]2CC(=O)N1c1c(C)cccc1C (stereo not drawn),-8%,4,15%,-22%,-5%[38.3 µM],11µM*
Cc1cc(N2CCC(C)CC2)c(F)cc1[N+](=O)[O-],-14%[10 µM],10,18%,-15%,-8%,10µM*
O=Cc1ccccc1C=O,-167%,/,18%,/,/,/
COc1cc(OC)cc(C(=O)/C=C2\Sc3ccccc3N2C)c1,-5%[10 µM],/,-18%[9.22 µM],/,18%,?
CCn1c(N)c(C(=O)Nc2ccccc2C(=O)OC)sc1=S,-15%,-7,8%,25µM*,16%[38.3 µM],28µM*
